NCOA1 inh: SRC1 coactivator transcriptional activity inhibitors, primary screen, cell-based, luminescence; Nuclear receptor coactivator 1 (Homo sapiens), Q15788; HEK293 GAL4-SRC1 luciferase reporter; inhibition, % at 3.6 µM; 360,000 compounds, 0.12% hits; AID 588354, 2011;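 active = inhibition above the campaign mean plus 3 SD, with each screening campaign given its own cutoff, cut at about 60% in these data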
NR2F2 inh: NR2F2 transcriptional activity inhibitors, primary screen, cell-based, luciferase reporter, HEK293T, luminescence; COUP transcription factor 2 (Homo sapiens), P24468; HEK293T NGFI-A luciferase reporter; inhibition, % at 8.6 µM; 370,000 compounds, 0.7% hits; AID 686940, 2013;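 active = inhibition above a per-plate cutoff, mean inhibition of test wells between control levels plus 3 SD, cut at about 38% in these data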;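 note: cells cotransfected with COUP-TFII expression vector driving the NGFI-A reporter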
Target sequence (P24468 whole entry, looked up): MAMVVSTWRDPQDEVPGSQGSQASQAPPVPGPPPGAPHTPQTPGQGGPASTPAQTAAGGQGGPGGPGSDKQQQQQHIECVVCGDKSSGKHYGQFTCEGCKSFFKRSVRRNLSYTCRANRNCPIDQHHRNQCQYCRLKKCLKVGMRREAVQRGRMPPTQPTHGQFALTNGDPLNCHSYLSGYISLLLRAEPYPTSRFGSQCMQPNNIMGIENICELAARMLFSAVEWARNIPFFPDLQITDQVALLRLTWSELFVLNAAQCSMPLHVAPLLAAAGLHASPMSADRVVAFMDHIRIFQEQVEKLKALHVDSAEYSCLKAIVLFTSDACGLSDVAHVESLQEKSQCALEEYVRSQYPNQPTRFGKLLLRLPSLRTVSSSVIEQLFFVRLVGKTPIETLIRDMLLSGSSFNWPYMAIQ
SRC2 inh: inhibition of GAL4-SRC2 driven luciferase reporter, primary screen, SRC2 inhibitor project, cell-based, luminescence. 370,000 compounds, 0.17% hits. Nuclear receptor coactivator 2 (Homo sapiens), Q15596. HEK293 GAL4-SRC2 luciferase reporter. inhibition, % at 9 µM;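 active = inhibition above the mean inhibition of all tested compounds plus 3 SD, set per campaign, cut at about 52% in these data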
LRH-1 inv ag: LRH-1 (NR5A2) inverse agonists, primary screen, cell-based, luminescence, HEK293T, StAR-luciferase reporter. inhibition, % at 3.6 µM. Nuclear receptor subfamily 5 group A member 2 (Homo sapiens), O00482. 360,000 compounds, 0.13% hits. LRH-1 transfected, 24 h;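 active = inhibition above the mean inhibition of all tested compounds plus 3 SD, cut at about 73% in these data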
NCOA3 inh: SRC3 coactivator transcriptional activity inhibitors, primary screen, cell-based, luminescence; inhibition, % at 3.6 µM; HEK293 GAL4-SRC3 luciferase reporter; 360,000 compounds, 0.17% hits;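 active = inhibition above a per-campaign cutoff, the mean of all compounds plus 3 SD, cut at about 60% in these data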;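 note: higher means less SRC3-driven luciferase light from the GAL4 reporter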
Gli-Sufu antag: Gli-Sufu pathway antagonists, primary screen, luciferase luminescence, Sufu-KO-LIGHT cells, uHTS. inhibition, % at 5 µM. AID 588413, 2011. 340,000 compounds, 0.74% hits. Sufu-KO-LIGHT fibroblasts, Gli luciferase reporter luminescence;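 active = inhibition above about 55%, limit read from the data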
Gal4-VP16 ctr: Gal4-VP16 luciferase reporter inhibitors, counter-screen for COUP-TFII antagonist project, cell-based, luminescence, HEK293; AID 687007, 2013; inhibition, % at 8.5 µM; shares compounds with NR2F2 inh; 2,500 compounds, 25% hits; in the data active = inhibition above about 13%
COUP-TFII conf: NR2F2 transcriptional activity inhibitors, confirmation, cell-based, luciferase reporter, HEK293, triplicate; shares compounds with NR2F2 inh; HEK293 NGFI-A luciferase reporter, luminescence; inhibition, % at 8.5 µM; 2,500 compounds, 45% hits;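 active = mean inhibition over three repeats above a set limit taken from the earlier primary screen, cut at about 38% in these data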
Numbers stand for hits; - = inactive; . = no result shown; ! = not active in a repeat. Hits are enriched below; roughly 1.3% of the tested compounds scored in any of these assays.

SMILES | NCOA1 inh | NR2F2 inh | SRC2 inh | LRH-1 inv ag | NCOA3 inh | Gli-Sufu antag | Gal4-VP16 ctr | COUP-TFII conf
CCCCc1c(O)c2ccccc2n(CCCC)c1=O | - | - | - | - | - | - | . | .
Cc1cc2c(=Cc3ccc(N(C)C)cc3)c3ccccc3n2[n+]1C | - | 75 | - | 76 | - | 83 | - | 63
O=C(CN1C(=O)COc2ccc(S(=O)(=O)N3CCCCC3)cc21)NCc1ccccc1Cl | - | - | - | - | - | . | . | .
O=S1(=O)N[C@@H](Cc2ccccc2)COc2cccc(NCCO)c21 | . | - | - | . | . | . | . | .
Nc1ccn([C@@H]2O[C@H](C(=O)N[C@H](Cc3ccccc3)C(=O)Nc3ccc4scnc4c3)[C@@H](O)[C@H]2O)c(=O)n1 | . | - | - | . | . | . | . | .
N#Cc1nc(N2CCCC2)nc(N2CCCC2)n1 | - | 46.8 | - | - | - | - | - | -
COc1cccc(CNC(=O)C2CCCN(c3ncccn3)C2)c1OC (stereo not drawn) | . | - | - | . | . | . | . | .
Nc1[nH]c(C(=O)c2ccccc2)c(-c2ccccc2C(F)(F)F)c1C(=O)c1c[nH]c2ccccc12 | . | - | - | . | . | . | . | .
C=CCn1c(SCC(=O)Nc2ccccc2OCC)nnc1-c1ccc(C(C)(C)C)cc1 | . | - | - | . | . | . | . | .
O=C(Nc1cc(S(=O)(=O)N2CCCCC2)ccc1O)c1ccccc1NS(=O)(=O)c1ccc(F)cc1 | - | - | - | - | - | - | . | .
CCOC(=O)c1ccc(-c2ccc(N3C(c4ccsc4)=Cc4ccc(F)cc4C3c3c[nH]c4ccc(C#N)cc34)cc2)cc1F (stereo not drawn) | . | 56 | 79 | - | . | . | - | -
Cc1cc(/C=N/Nc2ncnc(N)c2[N+](=O)[O-])c(C)n1-c1ccccc1 | - | 52 | - | - | - | - | 44 | 78
CCOc1cc(/C=C2\CN(C)C/C(=C\c3ccc(O)c(OCC)c3)C2=O)ccc1O | - | 78 | - | - | - | - | 57 | 82
C[n+]1c(-c2ccccc2)cc2c(=Cc3ccc([N+](=O)[O-])cc3)c3ccccc3n21 | - | - | - | - | - | - | . | .
NC(=O)c1c(N)[nH]c(C(=O)c2ccccc2)c1-c1ccc(Cl)cc1Cl | . | - | - | . | . | . | . | .
CCCCc1ccc(N/C(N)=N/c2nc(C)cc(C)n2)cc1 | - | 49 | - | - | - | - | 29 | 56
Cc1ccccc1C(=O)N/N=C/c1ccc([N+](=O)[O-])s1 | - | 57 | - | - | - | - | 55 | 44
O=C(C(=O)N1CCN(S(=O)(=O)c2ccc(Cl)cc2)CC1)c1cccc(C(F)(F)F)c1 | . | - | - | . | . | . | . | .
O=C(NC1CCCCN(Cc2cccc(Cl)c2)C1=O)c1ccc(COc2ccccc2)cc1 (stereo not drawn) | . | 48 | - | . | . | . | - | -
Cc1ccc(NC2=C/C(=N/S(=O)(=O)c3cccs3)c3ccccc3C2=O)cc1C | - | - | - | - | - | - | . | .
CN(C)c1ccc(C=C2SC(=S)N(Cc3ccco3)C2=O)cc1 | - | 40 | - | - | - | . | - | -
Cc1ccc(C)c(S(=O)(=O)NCc2ccncc2)c1 | - | 43 | - | - | - | - | - | -
CCN1/C(=C/C(C)=C/c2sc3ccccc3[n+]2CC)Sc2ccccc21 | - | 72! | - | 77 | 70 | 90 | 26 | 74
CCN1Cc2nnn(Cc3ccccc3)c2-c2cc(F)ccc2S1(=O)=O | . | - | - | . | . | . | . | .
O=C(Cc1ccc(NC(=O)C2CCN(C(=O)C3CCCC3)CC2)cc1)Nc1cccc(C(=O)N2CCCC2)c1 | . | - | - | . | . | . | . | .
SMILES | NCOA1 inh | NR2F2 inh | SRC2 inh | LRH-1 inv ag | NCOA3 inh | Gli-Sufu antag | Gal4-VP16 ctr | COUP-TFII conf
COC(=O)c1cc2c(c3c4cc(F)ccc4n(S(=O)(=O)c4ccc(OC)cc4)c13)C(=O)N(C)C2 | . | - | - | . | . | . | . | .
S=C(NCCCc1cnc[nH]1)NCCCN(Cc1ccc(Cl)cc1)c1ccc(Br)cn1 | - | 38 | - | 94 | - | . | - | -
COc1ccc(CCNC(=O)C2CCCN(Cc3nc(-c4ccccc4C)oc3C)C2)cc1OC (stereo not drawn) | - | - | - | - | - | - | . | .
O=C1N2CCc3ccccc3C2CS(=O)(=O)N1CCc1ccccc1 (stereo not drawn) | . | - | - | . | . | . | . | .
COc1ccc(C(=O)Nc2nc3ccccc3[nH]2)cc1OC | - | - | - | - | - | - | . | .
COC(=O)[C@]12CCCCC=C1N(Cc1cccc3ccccc13)C(=O)[C@H](CC(=O)NCc1ccc(OC)c(OC)c1)C2 | . | 97 | - | - | . | . | - | 58
COc1ccc(/C=C/C(=O)Nc2ccc(C)c(S(=O)(=O)N3CCOCC3)c2)cc1 | - | 68 | - | - | - | - | - | -
CCCCCn1c(=O)[nH]c2cc(C(=O)N3CCN(Cc4ccc5c(c4)OCO5)CC3)ccc2c1=O | - | 58 | - | - | - | 57 | - | 64
CCCn1c(NCc2ccco2)nc2c1c(=O)n(C)c(=O)n2C | - | - | - | - | - | - | . | .
COc1ccc(Cc2nc3ccc(C(=O)N4CCN(C)C(C)C4)cc3o2)cc1OC (stereo not drawn) | - | 49 | - | - | - | - | - | 46
CN1C(=O)c2cc(NC(=O)Nc3ccccc3)ccc2OC[C@H]2O[C@@H](CC(=O)NC3Cc4ccccc4C3)CC[C@@H]21 | . | - | - | . | . | . | . | .
Cc1c(CCC(=O)N[C@@H](C)C(=O)O)c(=O)oc2cc3oc4c(c3cc12)CCCC4 | - | 47 | 67 | - | - | - | 33 | -
Cc1cc(=O)n2nc(N3CCC(C(=O)N4CCN(c5ccccc5)CC4)CC3)sc2n1 | - | - | - | - | - | - | . | .
COC(=O)c1cc(N/C(N)=N/c2nc(C)cc(C)n2)cc(C(=O)OC)c1 | - | 42 | - | - | - | . | - | -
CN(C)c1ccc(/C=N/N=C2/NC(=O)/C(=C/c3ccc([N+](=O)[O-])cc3)S2)cc1 | - | 40.8 | - | - | - | - | - | -
CCc1ccc(C(=O)OCC(=O)c2c(N)n(CC(C)C)c(=O)n(C)c2=O)cc1 | - | 47 | - | - | - | - | - | -

Source: PubChem (several laboratories)
